For 25 molecules, Potency and outcome results are on record in PubChem BioAssay (Tox21).

The nature of assay [1]: qHTS assay to identify small molecule antagonists of the thyroid receptor (TR) signaling pathway - cell viability counter screen (AID 743064; active means well fitted curve in the direction sought with a large enough effect in the repeat runs; inconclusive means weak or mixed curves; inactive means no such curve, though single readings can be large; an effect the other way counts as inactive or inconclusive; further: nearly all actives have a fitted effect of over 50% in size; further: potency means the concentration at half of the fitted maximal effect). An outline of the steps:
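In-well cytotoxicity read by CellTiter-Fluor (30 min, 37 C) following 23.5 h exposure of GH3 cells bearing a TRE-luciferase sensor. Compounds were added alongside 1 nM (final) T3 to drive TR transactivation.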

For assay [2], the system named is thyroid hormone receptor (rat, GH3 cells). In words: qHTS assay to identify small molecule agonists of the thyroid receptor (TR) signaling pathway (AID 743066). Background: Quantitative high-throughput screening tests each substance at several concentrations.
Assay [3] can be described thus: qHTS assay to identify small molecule antagonists of the estrogen receptor alpha (ER-alpha) signaling pathway - cell viability counter screen (AID 743074).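 Further: HEK293 cells carrying ER-alpha-UAS-bla reporter stimulated with 17beta-estradiol; nearly all actives have a fitted effect of over 45% in size.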
Assay [4] has as its target Estrogen receptor (Homo sapiens) (UniProt P03372). Nature of the assay: qHTS assay to identify small molecule agonists of the estrogen receptor alpha (ER-alpha) signaling pathway (AID 743075).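 Further: HEK293 GripTite cells with ER-alpha and UAS-driven beta-lactamase reporter.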 Further: potency means the concentration at half of the fitted maximal effect.
A short description of assay [5]: qHTS assay to identify small molecule antagonists of the estrogen receptor alpha (ER-alpha) signaling pathway using the BG1 cell line (AID 743080). Further: series mostly up to about 70 µM; nearly all actives have a fitted effect of over 25% in size. An outline of the steps:
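Antagonist mode: compounds in DMSO were pinned onto BG1-Luc-4E2 cells alongside 17beta-estradiol agonist, incubated 21.5 h, and ERE-driven luciferase measured with ONE-Glo. Cytotoxicity was multiplexed using CellTiter-Fluor fluorescence.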

The nature of assay [6]: qHTS assay to identify small molecule antagonists of the estrogen receptor alpha (ER-alpha) signaling pathway using the BG1 cell line - cell viability counter screen (AID 743081; active means well fitted curve in the direction sought with a large enough effect in the repeat runs; inconclusive means weak or mixed curves; inactive means no such curve, though single readings can be large; an effect the other way counts as inactive or inconclusive;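 further: compound given together with 17beta-estradiol as the ER stimulus; nearly all actives have a fitted effect of over 45% in size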; further: potency means the concentration at half of the fitted maximal effect).
Assay [7] has as its target Estrogen receptor (Homo sapiens) (UniProt P03372). Nature of the assay: qHTS assay to identify small molecule antagonists of the estrogen receptor alpha (ER-alpha) signaling pathway (AID 743069; active means well fitted curve in the direction sought with a large enough effect in the signal ratio in the repeat runs, not every such curve was filed as active; inconclusive means weak or mixed curves, or effect the other way; inactive means no such curve, though single readings can be large or run the other way; the % refers to the signal ratio; further: potency means the concentration at half of the fitted maximal effect). The method in brief: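 ER-alpha-UAS-bla GripTite HEK293 line; 2% charcoal-stripped FBS overnight; plated, 4 hr 37C/5% CO2; cpd in DMSO + 17beta-estradiol, 18 hr 37C; LiveBLAzer B/G FRET substrate 2 hr RT; fluorescence intensity.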

Assay [8] has the same target. Nature of the assay: qHTS assay to identify small molecule agonists of the estrogen receptor alpha (ER-alpha) signaling pathway using the BG1 cell line (AID 743079; active means well fitted curve in the direction sought with a large enough effect in the repeat runs; inconclusive means weak or mixed curves; inactive means no such curve, though single readings can be large; an effect the other way counts as inactive or inconclusive; further: nearly all actives have a fitted effect of over 20% in size; further: potency means the concentration at half of the fitted maximal effect).
In another assay the target is Aromatase (Homo sapiens) (UniProt P11511). In words: qHTS assay to identify aromatase inhibitors (AID 743083; active means well fitted curve in the direction sought with a large enough effect in the repeat runs; inconclusive means weak or mixed curves; inactive means no such curve, though single readings can be large; an effect the other way counts as inactive or inconclusive; further: series mostly up to about 70 µM; nearly all actives have a fitted effect of over 55% in size).

Where “and” joins values, the source holds several entries; their conditions need not be identical. Identical values can stand only once. A structure can be active in one record and inactive in another. Calls of active or inactive are those of the source. Unless noted, the call rests on the fitted dose curve.

Chain of Estrogen receptor (Homo sapiens) (P03372 whole entry, looked up): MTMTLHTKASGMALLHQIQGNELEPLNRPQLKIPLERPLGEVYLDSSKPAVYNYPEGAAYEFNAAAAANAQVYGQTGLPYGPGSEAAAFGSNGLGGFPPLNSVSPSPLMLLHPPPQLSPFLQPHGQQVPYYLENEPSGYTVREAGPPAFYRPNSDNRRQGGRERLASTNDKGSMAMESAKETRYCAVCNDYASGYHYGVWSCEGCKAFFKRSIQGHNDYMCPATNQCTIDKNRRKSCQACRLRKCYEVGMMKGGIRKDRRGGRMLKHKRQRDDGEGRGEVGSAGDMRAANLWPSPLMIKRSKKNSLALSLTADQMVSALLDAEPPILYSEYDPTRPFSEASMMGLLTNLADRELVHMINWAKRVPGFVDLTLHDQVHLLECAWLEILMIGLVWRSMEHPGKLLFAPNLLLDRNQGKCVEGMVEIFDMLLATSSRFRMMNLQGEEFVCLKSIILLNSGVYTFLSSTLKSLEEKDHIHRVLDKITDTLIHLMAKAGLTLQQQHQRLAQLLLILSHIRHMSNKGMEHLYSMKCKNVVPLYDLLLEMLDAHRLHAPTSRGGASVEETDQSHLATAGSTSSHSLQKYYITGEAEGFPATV
Chain of Aromatase (Homo sapiens) (P11511 whole entry, looked up): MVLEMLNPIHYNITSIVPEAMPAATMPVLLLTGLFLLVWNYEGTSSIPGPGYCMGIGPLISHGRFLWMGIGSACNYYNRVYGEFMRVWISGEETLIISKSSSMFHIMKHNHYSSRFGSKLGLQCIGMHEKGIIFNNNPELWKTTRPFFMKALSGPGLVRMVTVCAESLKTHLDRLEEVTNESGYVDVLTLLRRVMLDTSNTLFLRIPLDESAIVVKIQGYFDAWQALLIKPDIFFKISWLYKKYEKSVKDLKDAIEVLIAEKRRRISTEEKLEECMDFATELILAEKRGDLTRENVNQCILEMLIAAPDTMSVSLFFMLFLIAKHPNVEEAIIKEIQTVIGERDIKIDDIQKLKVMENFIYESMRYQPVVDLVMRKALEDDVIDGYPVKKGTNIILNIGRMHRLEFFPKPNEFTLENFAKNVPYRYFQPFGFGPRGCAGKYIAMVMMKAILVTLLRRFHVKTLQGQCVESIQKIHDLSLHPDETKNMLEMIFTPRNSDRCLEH

Regarding `O=C(O)C(c1ccc(Cl)cc1)c1ccc(Cl)cc1`, the Potency entry in assay [1], in assay [2], in assay [4], in assay [5] and in assay [6] was “inactive” in each case. Further, the outcome in assay [3] was inactive.

For `Cc1ccc(C(=O)C(C)CN2CCCCC2)cc1` (stereo not given), the Potency entry in [1], in assay [2], in assay [7], in [4], in [5] and in assay [6] was “inactive” throughout. The Potency entry with Aromatase (Homo sapiens) was “inactive”. In [3], the molecule was called inactive. Further, the Potency in assay [8] was 26.6 µM (active) and inactive.

As to `NC[C@H]1O[C@H](O[C@H]2[C@H](O)[C@@H](O[C@H]3O[C@H](CO)[C@@H](O)[C@H](N)[C@H]3O)[C@H](N)C[C@@H]2N)[C@H](O)[C@@H](O)[C@@H]1O`, in assay [1], the Potency entry was “inactive and 1.89 µM (active)”. Besides, the Potency result (in [2]; in assay [5]; in [6]; with Aromatase (Homo sapiens)) was “inactive” throughout. The outcome in assay [3] was inactive.

With `Cl/C(=C\n1cncn1)c1ccc(Cl)cc1Cl`, the Potency result in [1], in assay [2] and in assay [6] was “inactive” each time. Further, the result in [3] was inactive.

In the case of `c1ccc(-c2nc[nH]c2-c2ccccc2)cc1`, the Potency entry (in [1]; in assay [2]; in assay [6]; with Aromatase (Homo sapiens)) was “inactive” each time. Moreover, the call in [3] was inactive.

`Nc1cnn([C@@H]2O[C@H](CO)[C@@H](O)[C@H]2O)c(=O)n1`: the Potency result in assay [1], in assay [2], in assay [4], in assay [8], in assay [5] and in assay [6] was “inactive” in each case. Further, the Potency result with Aromatase (Homo sapiens) is “inactive”. In assay [3], the outcome was inactive.

As for `Cc1ccc(C(C)c2ccc(C)c(C)c2)cc1C`, the Potency entry in [1], in assay [2], in assay [7], in assay [4], in assay [8] and in assay [5] was “inactive” throughout. The Potency entry (in assay [6]; with Aromatase (Homo sapiens)) was “inactive” each time. For the same molecule, in assay [3], the result was inactive.

As to `CN(C)C/C=C(/c1ccc(Br)cc1)c1cccnc1`, the Potency in assay [1] was 10.6 µM (active). In addition, the Potency entry (in [2]; with Aromatase (Homo sapiens)) was “inactive” each time. Further, the result in assay [3] was inactive.

With `CCCCOC(=O)/C=C\C(=O)OCCCC`, the Potency entry in assay [1], in [2], in assay [7], in assay [4], in assay [8] and in assay [5] was “inactive” each time. Also, the Potency entry (in assay [6]; with Aromatase (Homo sapiens)) was “inactive” in each case. The molecule was classed as inactive in [3].

In the case of `CC[C@H](C)[C@@H](C(=O)O)n1sc2ccccc2c1=O`, the Potency result in assay [1], in assay [2], in [7], in [4], in assay [8] and in assay [5] was “inactive” throughout. The Potency entry (in assay [6]; with Aromatase (Homo sapiens)) was “inactive” throughout. The call in assay [3] was inactive.

Turning to `O=C(O)Cc1sc(-c2ccccc2)nc1-c1ccc(Cl)cc1`, the Potency result in assay [1], in assay [2], in [4], in assay [8], in assay [5] and in assay [6] was “inactive” each time. Besides, in the assay with Aromatase (Homo sapiens), the Potency entry was “inactive”. Moreover, the result in [3] was inactive.

For the molecule `Oc1ccc2c(c1)OCO2`, the Potency result (in [1]; in assay [2]; in [5]; in assay [6]; with Aromatase (Homo sapiens)) was “inactive” each time. In assay [3], the result was inactive.

For the molecule `CCCCCOC(=O)c1ccc(O)cc1`, the Potency result in [1], in assay [2] and in [6] was “inactive” each time. The figures for the Potency in assay [7], in assay [4] and in assay [8] were 62.4 µM [inconclusive] (active), 55.6 µM [inconclusive] (active) and 17.4 µM (active), respectively. Moreover, in assay [3], the outcome was inactive.

With `O=C(O)[C@@H]1[C@H]2C[C@H]3c4[nH]c5ccccc5c4CCN3C[C@@H]2CC[C@@H]1O`, the Potency entry in [1], in assay [2], in assay [7], in assay [4], in [8] and in assay [6] was “inactive” each time. Further, in the assay with Aromatase (Homo sapiens), the Potency entry was “inactive”. For the same molecule, the outcome in [3] was inactive.

With `CCOc1cc(OCC)c(C(=O)CCC(=O)O)cc1OCC`, the Potency result in [1], in assay [2], in assay [4], in [8], in assay [5] and in assay [6] was “inactive” throughout. The Potency entry in the assay with Aromatase (Homo sapiens) is “inactive”. Further, the molecule was called inactive in assay [3].

In the case of `CCN(CC)CCNC(C(=O)OCCC(C)C)c1ccccc1` (stereo not given), the Potency result in assay [1], in assay [2], in [7], in assay [4], in assay [8] and in [5] was “inactive” in each case. Also, the Potency entry (in assay [6]; with Aromatase (Homo sapiens)) was “inactive” throughout. For the same molecule, the call in assay [3] was inactive.

Consider `C1=Cc2ccccc2C1`, for which the Potency result in assay [1], in [2], in assay [7], in [4], in assay [5] and in assay [6] was “inactive” in each case. In addition, the Potency result in the assay with Aromatase (Homo sapiens) is “inactive”. In addition, the molecule was called inactive in [3].

As for `C[C@H](CCC(=O)O)[C@H]1CC[C@H]2[C@@H]3[C@H](O)C[C@@H]4C[C@H](O)CC[C@]4(C)[C@H]3CC[C@]12C`, the Potency result in assay [1], in assay [2], in assay [7], in [4], in assay [8] and in assay [5] was “inactive” in each case. Besides, the Potency result (in assay [6]; with Aromatase (Homo sapiens)) was “inactive” in each case. In assay [3], the molecule was classed as inactive.

In the case of `Cc1cc(C)c(S(=O)(=O)O)cc1N=Nc1cc(S(=O)(=O)O)c2ccccc2c1O`, the Potency is 34.4 µM (active) in [1] and 54.5 µM (active) in assay [6]. Besides, the Potency entry (in assay [2]; in the assay with Aromatase (Homo sapiens)) was “inactive” each time. For the same molecule, the call in assay [3] was inactive.

With `FC(F)(F)C(F)(F)C(F)(F)C(F)(F)C(F)(F)C(F)(F)CCI`, the Potency result in assay [1], in assay [2], in [7], in assay [4], in assay [8] and in assay [5] was “inactive” throughout. The Potency entry (in assay [6]; with Aromatase (Homo sapiens)) was “inactive” each time. Besides, the molecule was classed as inactive in assay [3].

Consider `Oc1ccc(Cc2ccccc2)cc1`, for which the Potency result in assay [1], in assay [2] and in assay [6] was “inactive” in each case. Also, the molecule was called inactive in assay [3].

Consider `O=C(c1ccc(O)cc1)c1ccc(O)cc1`, for which the Potency entry (in assay [1]; in assay [2]; in assay [5]; in assay [6]; in the assay with Aromatase (Homo sapiens)) was “inactive” each time. In addition, the call in [3] was inactive. The Potency in assay [4] was 17.4 µM [inconclusive] (active); in assay [8], 2.73 µM (active).

In the case of `CC(C)(C)c1ccc(OCC2CO2)cc1` (stereo not given), the Potency entry (in assay [1]; in [2]; in assay [7]; in [4]; in assay [6]; in the assay with Aromatase (Homo sapiens)) was “inactive” each time. Besides, the molecule was called inactive in assay [3]. Also, the Potency in assay [8] was 39.4 µM (active).

For `C=C(C)C(=O)OC(C)C`, the Potency result in [1], in assay [2], in assay [7], in [4], in assay [8] and in [5] was “inactive” in each case. The Potency entry (in assay [6]; in the assay with Aromatase (Homo sapiens)) was “inactive” each time. In assay [3], the outcome was inactive.

With `CC(C)(C)C(=O)OCOP(=O)(COCCn1cnc2c(N)ncnc21)OCOC(=O)C(C)(C)C`, the Potency result (in assay [1]; in assay [2]; in [6]; with Aromatase (Homo sapiens)) was “inactive” each time. The molecule was called inactive in assay [3].
